LASV entry inh – qHTS for Inhibitors of binding or entry into cells for Lassa Virus | Potency, µM (doses to about 37.9 µM), actives largely listed as inhibitors | Lassa virus pseudotype entry inhibition, cell reporter | 300,000 tested, 1.2% active; calls by dose curve; tested in HEK293 cells; further: nearly all actives have a fitted effect of over 50% in size
Shiga toxin inh – A qHTS for Small Molecule Inhibitors of Shiga Toxin; Vero cells, Shiga toxin protein synthesis inhibition reporter; inhibition, % at 38.7 µM; 290,000 tested, 9.2% active; in the data active means inhibition mostly above about 28%, no sharp cut-off; inactive means mostly below about 43%
MARV entry inh – qHTS for inhibitors of binding or entry into cells for Marburg Virus; Marburg virus pseudotyped entry inhibition, cell reporter; 300,000 tested, 1.8% active; AID 540276, 2011; Potency, µM (titrated, usually from 37.8 µM), usual class: inhibitors; calls by dose curve; tested in HEK293 cells
CHX counter – Cycloheximide Counterscreen for Small Molecule Inhibitors of Shiga Toxin. AID 2314, 2010. max response, %. cell reporter, cycloheximide protein synthesis inhibition counterscreen. 300,000 tested, 12% active; in the data active means max response mostly above about 13%, no sharp cut-off; inactive means mostly below about 14%; further: read at 38.3 µM for the half of the compounds with a filed dose
Numbers stand for hits. This is a sample that favours compounds with a hit; in the whole collection about 12% have one here.

Results for Cc1ccc(-c2noc(-c3ccccc3Br)n2)cc1 ?
LASV entry inh: inconclusive; Shiga toxin inh: 65; MARV entry inh: inconclusive; CHX counter: 35

How did COc1ccc(C2c3c(n(C)c4ccccc34)C(=O)N2CC(=O)Nc2cccc(Cl)c2C)cc1 (configuration not stated) do in these assays?
LASV entry inh: inactive

What do the screens show for `COc1cccc(Nc2cc(C)c3ccccc3n2)c1`?
LASV entry inh: inconclusive; Shiga toxin inh: 66.2; MARV entry inh: inconclusive; CHX counter: 24.8

How did Cc1ccc(OCC(=O)NCC2CCCO2)c(C)c1 (configuration not stated) do in these assays?
LASV entry inh: inactive; Shiga toxin inh: inactive; MARV entry inh: inconclusive; CHX counter: 39

What do the screens show for `C[N+]1(C)CCO[C@@](O)(c2ccc(-c3ccc([C@]4(O)C[N+](C)(C)CCO4)cc3)cc2)C1`?
MARV entry inh: inactive

How did COc1ccc(C(=O)N[C@H](C(=O)Nc2ccc(OC)nc2)C(C)C)cc1 do in these assays?
LASV entry inh: inconclusive; Shiga toxin inh: inactive; MARV entry inh: inactive; CHX counter: 15.1

Results for COc1cc(OC)cc(-c2nc(-c3ccccc3OC)no2)c1 ?
LASV entry inh: inactive; Shiga toxin inh: inactive; MARV entry inh: inactive; CHX counter: inactive

How did O=C(Cc1ccccc1F)Nc1nc(-c2ccc(F)c(F)c2)cs1 do in these assays?
LASV entry inh: inconclusive; Shiga toxin inh: 62; MARV entry inh: inconclusive; CHX counter: 19

What do the screens show for `COc1ccc(C(=O)NC(C(=O)NCc2ccccn2)C(C)C)cc1` (configuration not stated)?
LASV entry inh: inactive; Shiga toxin inh: inactive; MARV entry inh: inactive; CHX counter: inactive

Results for CCOc1ccccc1C(=O)N[C@H](C(=O)Nc1nc2c(s1)CCCC2)C(C)C ?
LASV entry inh: inconclusive; Shiga toxin inh: 38.1; MARV entry inh: inconclusive; CHX counter: 20.9

How did CN(CCC1CCCCO1)C(=O)CCc1nnc(CCc2ccccc2)o1 (configuration not stated) do in these assays?
LASV entry inh: inactive; Shiga toxin inh: 47; MARV entry inh: inconclusive; CHX counter: 32

Results for Cc1ccsc1C(=O)C1CCCN(Cc2cccn2-c2ccccn2)C1 (configuration not stated) ?
LASV entry inh: inconclusive; Shiga toxin inh: inactive; MARV entry inh: 5.62µM; CHX counter: inactive

What do the screens show for `CCCc1nnc(SCC(=O)Nc2cccc(C(F)(F)F)c2)o1`?
LASV entry inh: inactive; Shiga toxin inh: inactive; MARV entry inh: inactive; CHX counter: inactive

How did COc1cccc(/C=N/NC(=S)Nc2cccc(S(=O)(=O)N(C)C)c2)c1 do in these assays?
Shiga toxin inh: inactive; CHX counter: inactive

What do the screens show for `O=C(N/N=C/c1ccncc1)c1ccccc1[N+](=O)[O-]`?
LASV entry inh: inactive; Shiga toxin inh: inactive; MARV entry inh: inconclusive; CHX counter: inactive

How did COC(=O)Cc1c(C)c2ccc(OCC(C)=O)c(C)c2oc1=O do in these assays?
LASV entry inh: inactive; Shiga toxin inh: 91.6; MARV entry inh: inactive; CHX counter: 42.7

Results for Cc1ccccc1OCC(=O)OCc1cc(=O)n2nc(C3CC3)sc2n1 ?
LASV entry inh: inactive

Results for O=C(Nc1ccncc1)C1COc2ccccc2O1 (configuration not stated) ?
LASV entry inh: inactive; Shiga toxin inh: inactive; MARV entry inh: inactive; CHX counter: 11

What do the screens show for `CC12C(=O)OC(=O)C1(C)C1CCC2O1` (configuration not stated)?
LASV entry inh: 2.91µM; MARV entry inh: 3.26µM

How did C=CCSc1nc2ccccc2n1S(=O)(=O)c1ccc(C)cc1 do in these assays?
LASV entry inh: inactive; Shiga toxin inh: inactive; MARV entry inh: inconclusive; CHX counter: 20.6

What do the screens show for `O=C(Cc1ccccc1)N/N=C/C=C/c1cccc([N+](=O)[O-])c1`?
LASV entry inh: inactive; Shiga toxin inh: inactive; MARV entry inh: inactive; CHX counter: inactive

How did O=C(c1ccc2nc(N3CCCCC3)sc2c1)N1CCN(Cc2ccc3c(c2)OCO3)CC1 do in these assays?
Shiga toxin inh: active; MARV entry inh: inactive; CHX counter: 30

How did CC(=O)NCCC(=O)N(C)CC1CCN(CCc2cccc(C(F)(F)F)c2)CC1 do in these assays?
LASV entry inh: inactive; Shiga toxin inh: inactive; MARV entry inh: inactive; CHX counter: inactive

Results for O=C(Nc1ccc2c(c1)OCCO2)c1cc2sccc2n1Cc1ccccc1 ?
LASV entry inh: inconclusive; Shiga toxin inh: 126.3; MARV entry inh: inconclusive; CHX counter: inactive

What do the screens show for `Cc1nc(-c2ccccc2)sc1-c1ccc(SCC(=O)NCc2ccc(F)cc2)nn1`?
LASV entry inh: inactive

How did O=c1oc2ccccc2cc1-c1nc(-c2cccc(Cl)c2)cs1 do in these assays?
LASV entry inh: inactive

Results for COc1ccc(O)c(/C=N/NC(=O)c2ccc(OCc3cccc(Br)c3)cc2)c1 ?
LASV entry inh: inconclusive; Shiga toxin inh: inactive; MARV entry inh: inconclusive; CHX counter: inactive

Results for COc1ccc(N2CCN(C(=O)Nc3cccc(C(F)(F)F)c3)CC2)cc1 ?
LASV entry inh: inactive; Shiga toxin inh: inactive; MARV entry inh: inactive; CHX counter: inactive

What do the screens show for `O=C(Nc1ccc(F)cc1)N1CCc2ccccc2C1`?
LASV entry inh: inactive; Shiga toxin inh: 91; MARV entry inh: inconclusive; CHX counter: 51

Results for COc1ccc(-c2cc(C)nc3c(-c4ccccc4)cnn23)cc1 ?
LASV entry inh: inconclusive; Shiga toxin inh: 90; MARV entry inh: inactive; CHX counter: 41

How did COc1ccc([C@H](CC(=O)O)NC(=O)OC(C)(C)C)cc1 do in these assays?
MARV entry inh: inactive

Results for CCC(=O)N1CCc2cc(S(=O)(=O)NC(Cc3ccccc3)C(=O)NCc3cccc(OC)c3)ccc21 (configuration not stated) ?
LASV entry inh: inconclusive; MARV entry inh: inactive

What do the screens show for `COc1ccc(Cl)cc1NC(=O)c1cnccn1`?
Shiga toxin inh: inactive; CHX counter: 13

Results for COc1ccc(OC)c(C2NC(=S)NC(C)=C2C(=O)Nc2ccccn2)c1 (configuration not stated) ?
LASV entry inh: inactive; Shiga toxin inh: inactive; MARV entry inh: inactive; CHX counter: inactive

How did COc1ccc(Nc2nnc(SCC(=O)c3cc(C)n(CC4CCCO4)c3C)s2)cc1 (configuration not stated) do in these assays?
LASV entry inh: inactive; Shiga toxin inh: 112; MARV entry inh: inconclusive; CHX counter: 43

What do the screens show for `CN1CCN(c2ccc(C(N)=O)cc2[N+](=O)[O-])CC1`?
LASV entry inh: inactive; Shiga toxin inh: inactive; MARV entry inh: inactive; CHX counter: inactive

How did Cc1cccc(CNC(=O)c2ccc3nc(Cc4ccccc4F)oc3c2)n1 do in these assays?
LASV entry inh: inactive; Shiga toxin inh: 110.6; MARV entry inh: inactive; CHX counter: 58.0

How did O=C(COC(=O)c1cccc(S(=O)(=O)NCc2ccccc2)c1)c1ccccc1 do in these assays?
LASV entry inh: inactive; Shiga toxin inh: 56.7; MARV entry inh: inactive; CHX counter: 18.9

Screening results as filed in PubChem BioAssay.
